Source: PubChem BioAssay (National Center for Advancing Translational Sciences (NCATS))
FLuc modulator: qHTS profiling assay for firefly luciferase inhibitor/activator using purifed enzyme and Km concentrations of substrates (counterscreen for miR-21 project) | Luciferin 4-monooxygenase (Photinus pyralis), P08659 | purified FLuc, Km substrates, luminescence inhibition | Potency, µM (series often up to 57.5 µM), without a hit: at the highest dose activity change, negative = inhibition, most hits filed as inhibitors | actives 6.9% (n = 360,000) | AID 588342, 2011;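 note: plate controls were vehicle for no effect and reference inhibitor for full effect; nearly all actives have a fitted effect of over 55% in size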
Target sequence (P08659 whole entry, looked up): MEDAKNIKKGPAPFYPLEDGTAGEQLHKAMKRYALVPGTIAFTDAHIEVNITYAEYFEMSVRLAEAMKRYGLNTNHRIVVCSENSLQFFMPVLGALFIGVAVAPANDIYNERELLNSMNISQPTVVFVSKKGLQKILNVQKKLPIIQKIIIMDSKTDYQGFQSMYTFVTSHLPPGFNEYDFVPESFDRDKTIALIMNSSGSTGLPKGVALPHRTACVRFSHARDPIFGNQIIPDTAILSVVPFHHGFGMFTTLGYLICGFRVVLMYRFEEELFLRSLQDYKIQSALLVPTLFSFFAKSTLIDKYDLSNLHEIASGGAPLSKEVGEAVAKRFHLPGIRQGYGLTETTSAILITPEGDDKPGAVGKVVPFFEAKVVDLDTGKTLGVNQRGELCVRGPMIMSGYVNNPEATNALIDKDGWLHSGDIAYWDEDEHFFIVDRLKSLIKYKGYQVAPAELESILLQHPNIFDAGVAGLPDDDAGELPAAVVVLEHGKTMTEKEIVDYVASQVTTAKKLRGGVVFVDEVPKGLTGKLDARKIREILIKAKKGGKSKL
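Biochemical qHTS of compounds, final roughly 60 µM downward over six points, against 10 nM purified firefly luciferase using Km concentrations of substrates (10 uM D-luciferin, 10 uM ATP) in Tris acetate pH 7.5 buffer; luminescence output.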
NPC1 prom act: qHTS Assay for NPC1 Promoter Activators | Huh7 NPC1 promoter luciferase reporter, 24 h | Potency, µM (titrated, usually from 9.22 µM), inactives show top-dose activation, most hits filed as activators | actives 2.4% (n = 320,000) | AID 485313, 2010; note: % of control where 0% means no effect; nearly all actives have a fitted effect of over 60% in size
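NPC1 promoter–luciferase Huh7 cells; 24 h compound; luminescence.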
Rab9 promoter act: qHTS Assay for Rab9 Promoter Activators; Huh7 Rab9 promoter-luciferase reporter, luminescence, 24 h; Potency, µM (doses to about 9.22 µM), for the others: at the highest dose activation, negative = inhibition, actives largely listed as activators; actives 2.8% (n = 320,000); note: % of control where 0% means no effect; nearly all actives have a fitted effect of over 60% in size
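Huh7 cells stably carrying Rab9 promoter–luciferase reporter, plated 1500 cells/well, compound added after 2 h and incubated 24 h at 37 °C; luciferase luminescence then read after 10 min with detection reagent.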
SMN2 splice enh: qHTS Assay for Enhancers of SMN2 Splice Variant Expression; HEK293 SMN2-luciferase splicing reporter, luminescence, 30-36 h; AID 1458, 2008; actives 2.8% (n = 210,000); Potency, µM (titrated, usually from 46.1 µM), for inactives: at the top dose activity change, positive = activation, hits mostly activators; note: % of control where 0% means no effect; nearly all actives have a fitted effect of over 55% in size
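qHTS luciferase splicing reporter: luminescence rises when SMN2 exon 7 is included in transfected HEK293 cells. Compound exposure lasted 30-36 h at 37C, with 4.5 mM final sodium butyrate as control, followed by a ONE-Glo read.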
ELG1 genotox: qHTS screen for small molecules that induce genotoxicity in human embryonic kidney (HEK293T) cells expressing luciferase-tagged ELG1. HEK293T ELG1-luciferase reporter, luminescence, 16 h. actives 1.3% (n = 330,000). Potency, µM (titrated, usually from 46 µM), for the others: at the highest dose activity change, positive = activation, most hits filed as activators; note: % of control where 0% means no effect; nearly all actives have a fitted effect of over 60% in size
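Genotoxic stress is detected as increased luminescence from luciferase-tagged ELG1 in HEK293T cells, measured with ONE-Glo after a 16 hr treatment at 37 °C.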
Luc counter: Counterscreen for Luciferase (Kinase-Glo TM) Inhibition. Luciferin 4-monooxygenase (Photuris pensylvanica), Q27757. Kinase-Glo luciferase, ATP luminescence, 8 min. Potency, µM (highest dose often 38.3 µM), inactives show top-dose activity change, negative = inhibition, most hits filed as inhibitors. actives 0.28% (n = 200,000); note: % is set by controls: 0 for no effect and ±100 for the full control effect; nearly all actives have a fitted effect of over 60% in size
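Kinase-Glo luciferase light output from ATP and luciferin was measured with 10 uM ATP, within the enzyme's linear range. Buffer: 50 mM imidazole pH 7.2, 50 mM KCl, 7 mM MgCl2, 0.01% Tween 20, 0.05% BSA; luminescence read after 8 min at ambient temperature.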
Numbers without * were called inactive; ? = inconclusive; nt = no result shown; [ ] = remark or other dose. Compounds with a hit are over-represented: about 7.4% of the library has one in this group of screens. Calls come from the whole dose curve; as a rule, active = well fitted curve in the direction sought with a large enough effect; inconclusive = small, poorly fitted or top-dose-only effect, or another doubt; inactive = no such curve, though single readings can be large; an effect the other way counts as inactive or inconclusive. Potency is the fitted concentration of half-maximal effect.

SMILES	FLuc modulator	NPC1 prom act	Rab9 promoter act	SMN2 splice enh	ELG1 genotox	Luc counter
O=C(O)Cn1c(SCc2cccc3ccccc23)nc2ccccc21	17µM*	-6%	-3%	4%	0%	2%
CSc1nsc(/C=C/Nc2ccc(F)cc2F)c1C#N	-20%	2%	-3%	19%	0%	4%
Nc1nc2c(c(=O)[nH]1)CN(CCCN1CCOCC1)CN2	nt	nt	nt	4%[9.22 µM]	nt	-5%[7.66 µM]
O=C(NNc1c2ccccc2nc2ccccc12)c1ccc(O)cc1	17µM*	1%	8%	-45%	5%	-11%
O=C(Nc1ccc(C2=CN(Cc3ccccc3)CCC2=O)cc1)OCc1ccccc1	nt	nt	nt	nt	1%	nt
COc1ccc(S(=O)(=O)Nc2cccc3c2O[C@H](CN(C)C(=O)Nc2ccc4c(c2)OCO4)[C@@H](C)CN([C@H](C)CO)C3=O)cc1	nt	nt	nt	nt	1%	nt
O=C(/C=C/c1ccccc1)NNc1ccc(Cl)cc1	-8%	4%	-4%	-31%	15%	-2%
Cc1cccc(NS(=O)(=O)c2cc3c(cc2C)n(C)c(=O)c(=O)n3C)c1	2%	-2%	-5%	nt	-2%	nt
Cc1ccc([N+](=O)[O-])cc1N/C=C/C(=O)c1ccco1	?	26%	-1%	-7%	-3%	-1%
O=[N+]([O-])c1ccc(/C=N/NC2=NS(=O)(=O)c3ccccc32)cc1	15µM*	-5%	-1%	8%	3%	-1%
Cc1csc(SCc2nnc(-c3ccc(Cl)cc3)o2)n1	7.6µM*	2.8µM*	2.8µM*	?	10µM*	0%
CCc1ccc(NC(=O)CSc2nnnn2C)cc1	24µM*	?	?	nt	13%[9.26 µM]	nt
CC(C)OC(=O)CSc1nc2ccccc2s1	24µM*	1%	-1%	-20%	?	-6%
Cc1cc(O)cc(O)c1C(=O)O	nt	nt	nt	7%	nt	0%
CCCOc1ccc(-c2nnn(CC(=O)N3CCC(C)CC3)n2)cc1	17µM*	1%	0%	-35%	2%	-5%
Cc1cc(C(=O)COc2cccnc2[N+](=O)[O-])c(C)n1Cc1cccs1	24µM*	-2%	2%	-38%	?	3%
COc1ccc(/C=C2\SC(=O)N(CCNC(=O)CCS(=O)(=O)c3ccc(C)cc3)C2=O)cc1	9.5µM*	?	2.8µM*	16µM*	?	-7%
COC(=O)c1ccc(N2NC(=O)/C(=C/c3ccc(-c4ccc(Cl)c(C(=O)O)c4)o3)C2=O)cc1	11µM*	0%	0%	11%	2%	-4%
O=C1OC(c2ccc3c(c2)OCO3)=N/C1=C\c1ccc(C(=O)O)cc1	0.13µM*	0%	-3%	nt	0%	nt
Cc1ccc(N=Nc2c(C)[nH]n(C(N)=S)c2=O)cc1C	3.8µM*	3.5µM*	3.5µM*	10µM*	?	-2%
O=C(Nc1ccc(CN2CCS(=O)(=O)CC2)cc1)c1ccccc1	-10%	-1%	0%	nt	0%	nt
O=C(NNC(=O)c1cc(-c2ccccc2)nc2ccccc12)Nc1cccc(Cl)c1	?	-2%	0%	-16%	-21%	-4%
COc1ccc(-n2c(C)c(C)c3c(N)ncnc32)cc1	-4%	13%	14%	nt	-16%	nt
C=CCn1c(N2CCN(c3ccc(OC)cc3)CC2)nc2c1c(=O)[nH]c(=O)n2C	5%	-5%	-1%	nt	-6%	-2%
COc1ccc(NC(=O)Nc2ccc(CC(=O)O)cc2)cc1	13µM*	-2%	4%	2%	-2%	-1%
SMILES	FLuc modulator	NPC1 prom act	Rab9 promoter act	SMN2 splice enh	ELG1 genotox	Luc counter
Cc1noc(NS(=O)(=O)c2ccc(NC(=O)/C=C/c3ccc(C(C)C)cc3)cc2)c1C	11µM*	-1%	-1%	nt	1%	nt
CCOc1cc(C2c3c(n[nH]c3C)C(=O)N2c2ccc(C)cc2)ccc1O (stereo not drawn)	1%	-1%	6%	4%	6%	4%
Cc1c(/C=N/NC(=O)c2cccnc2)c2ccccn2c1C(=O)c1ccc(F)cc1	15µM*	-2%	-3%	-24%	-11%	-1%
COc1cc(C2SCCCCCCCCCCSC(c3ccc(O)c(OC)c3)SCCCCCCCCCCS2)ccc1O (stereo not drawn)	nt	nt	nt	-4%[9.22 µM]	nt	-5%[7.66 µM]
COc1ccc(CNC(=O)COC(=O)/C=C/c2cccc(Br)c2)cc1OC	-2%	-1%	2%	-11%	-11%	2%
O=C(N/N=C/c1ccc2ncccc2c1)c1ccco1	1.3µM*	?	0.32µM*	0.56µM*	2.6µM*	?
C/C(N=NC(=[SH+])SCc1ccccc1)=C1\C=CC=CN1.[Cl][Cu]	nt	nt	nt	-64%[9.22 µM]	nt	0%[7.66 µM]
CCn1c(CNC(=O)COc2ccc(C(C)C)cc2)nnc1SCC(=O)Nc1cc(F)ccc1C	-17%	-2%	0%	-25%	-8%	-1%
CCOC(=O)c1ccc2nc(NC(=O)C(C)C)sc2c1	9.5µM*	1.1µM*	3.5µM*	11µM*	?	-1%
CNc1nnc(-c2cc3ccccc3oc2=O)s1	4.8µM*	1.4µM*	1.4µM*	13µM*	18µM*	?
COc1cc(SC)ccc1C(=O)Nc1ccncc1	?	0%	-21%	-50%	12%	0%
COc1ccc2c(c1)CCc1c-2nc2ccccc2c1N1CCOCC1	5.4µM*	1%	17%	nt	4%	nt
CC1CCN(c2nc3ccc(C(=O)NCCCN4CCCCC4C)cc3s2)CC1 (stereo not drawn)	?	-18%	-46%	nt	?	nt
COc1ccc(-c2nc(C#N)c(N3CCC(C)CC3)o2)cc1	?	-4%	-9%	nt	-5%	nt
Cc1nc2ccc(NC(=O)c3cc([N+](=O)[O-])cc([N+](=O)[O-])c3Cl)cc2s1	12µM*	-26%	-36%	2%	?	0%
Cn1ncc2c(O/N=C(\N)c3ccc(C(C)(C)C)cc3)ncnc21	15µM*	-43%	-41%	nt	-22%	nt
COc1ccc(NC(=O)c2ccco2)cc1NC(=O)c1c(OC)cccc1OC	15µM*	0%	5%	3%	1%	nt
O=C(NCCCn1cccn1)c1cc(COc2ccc(F)cc2Cl)on1	17µM*	16%	17%	nt	-3%	nt
CC(C)(C)c1ccc(/C=C2/SC(N3CCCC3)=NC2=O)cc1	12µM*	-3%	11%	nt	3%	nt
CC1CC(CCC(=O)NC(=S)Nc2ccc(S(N)(=O)=O)cc2)C(=O)O1 (stereo not drawn)	-1%	-4%	20%	9%	2%	-1%
COc1cc(/C=N/N=C2/C(=O)Nc3ccccc32)cc(OC)c1O	17µM*	-1%	-1%	20%	2%	-15%
O=C(CSc1nnc(-c2ccc(C(F)(F)F)cn2)s1)c1ccccc1	7%	-5%	-1%	nt	1%	nt
O=C(NC1CCCCC1)C(c1cccnc1)N(CCc1ccccc1)C(=O)Cc1cccs1 (stereo not drawn)	9%	-2%	-7%	-9%	0%	3%
